Among all 5,500 compounds or so, about 2,000 (36%) were called active. About 18% were inconclusive and are not listed. No stated cut-off is given here; in the data, active means normalized growth mostly below about 0.91 (no sharp cut-off); inconclusive means no clear call, values can overlap the other calls; inactive means mostly above about 0.92. This is one part of the list.
Assay: chemical genetic growth profiling, strain panel (AID 1159580);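 further: tested at 20 µM; growth read once vehicle control cultures reached saturation at 30 °C; 1 = growth at the plate median or of vehicle wells; lower values mean less growth of the strain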
Details: S. cerevisiae deletion strains, growth OD

Measured: normalized growth

NC(Cc1ccc(N(CCCl)CCCl)cc1)C(=O)O (stereo not given)
inactive: locus YAL013W, strain DEP1, active compounds read low 0.981 | locus YAL040C, strain CLN3, active compounds read low 0.995 | locus YCL061C, strain MRC1 (second series), active compounds read low 0.996 | locus YDR150W, strain NUM1, active compounds read low 1.01 | locus YDR363W, strain ESC2, active compounds read low 0.986 | locus YER002W, strain NOP16, active compounds read low 0.974 | locus YGR078C, strain PAC10, active compounds read low 0.976 | locus YJR075W, strain HOC1, active compounds read low 1 | locus YMR263W, strain SAP30, active compounds read low 0.997 | locus YMR307W, strain GAS1, active compounds read low 1 | locus YNL153C, strain GIM3, active compounds read low 1.04 | locus YNL175C, strain NOP13, active compounds read low 0.977 | locus YNL197C, strain WHI3, active compounds read low 0.983 | locus YNL224C, strain SQS1, active compounds read low 1.01 | locus YOR083W, strain WHI5 (second series), active compounds read low 0.993

Reference: PubChem BioAssay AID1159580 (chemical genetic matrix, 2015)
